KCNQ2 inh: blocks the rat KCNQ2 potassium channel | O88943 | hit rate 1.1% among 310,000 | AID 2156 | CHO-K1 KCNQ2, FluxOR thallium flux, 20 min; hits give low values | B-score at 10 µM;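 active means fluorescence ratio B-score at most minus 3 library SDs, with starting brightness B-score within 2 library SDs, cut at about -5.5 in these data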
Target sequence (O88943 whole entry, looked up): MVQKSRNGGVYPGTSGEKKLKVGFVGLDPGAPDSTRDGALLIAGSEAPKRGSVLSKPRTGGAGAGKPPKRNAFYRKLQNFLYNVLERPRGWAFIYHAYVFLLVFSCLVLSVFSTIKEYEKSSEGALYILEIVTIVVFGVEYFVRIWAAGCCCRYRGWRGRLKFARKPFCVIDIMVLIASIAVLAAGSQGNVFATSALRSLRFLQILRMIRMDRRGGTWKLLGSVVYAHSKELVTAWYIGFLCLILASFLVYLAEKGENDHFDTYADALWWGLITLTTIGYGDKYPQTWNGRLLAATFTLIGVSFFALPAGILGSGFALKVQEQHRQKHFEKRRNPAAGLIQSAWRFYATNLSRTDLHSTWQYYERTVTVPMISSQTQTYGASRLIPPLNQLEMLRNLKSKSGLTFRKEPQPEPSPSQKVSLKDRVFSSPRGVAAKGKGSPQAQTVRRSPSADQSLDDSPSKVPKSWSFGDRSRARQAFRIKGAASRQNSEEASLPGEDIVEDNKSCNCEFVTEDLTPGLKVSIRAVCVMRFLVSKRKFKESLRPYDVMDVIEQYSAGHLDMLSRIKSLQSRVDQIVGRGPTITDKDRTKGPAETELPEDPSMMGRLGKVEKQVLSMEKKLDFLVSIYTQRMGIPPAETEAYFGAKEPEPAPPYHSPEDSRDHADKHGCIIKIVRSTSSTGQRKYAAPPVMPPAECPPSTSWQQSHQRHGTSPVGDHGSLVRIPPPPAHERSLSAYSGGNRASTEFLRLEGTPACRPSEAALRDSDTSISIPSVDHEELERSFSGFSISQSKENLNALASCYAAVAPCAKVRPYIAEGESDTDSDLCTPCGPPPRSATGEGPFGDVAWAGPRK
KCNQ2 pot: enhances the rat KCNQ2 potassium channel. hit rate 0.54% among 310,000. AID 2239. CHO-K1 KCNQ2, FluxOR thallium flux fluorescence; hits give high values. O88943. B-score at 10 µM;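 active means fluorescence ratio B-score at least 3 SD of library B-scores, with initial fluorescence B-score within 3 of them, cut at about 5.3 in these data; same plate scores as AID 2156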;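 further: B-score of peak minus minimum over baseline fluorescence ratio after K+ and Tl+ stimulus; positive B-score means potentiation of KCNQ2 with more thallium influx and brighter signal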
Kir21 conf inh: confirmation of mouse Kir2.1 potassium channel inhibitors. shares compounds with KCNQ2 pot. Kir2.1-expressing cells, FluxOR thallium flux fluorescence; hits give low values. Tl flux remaining, % of negative control (hits give low values), % at 10 µM. hit rate 41% among 2,300;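 active means Primary-screen hit whose thallium flux fell at least 3 control SD below untreated wells in both duplicates, with normal baseline fluorescence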;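 further: 0% = blank wells without stimulus and 100% = stimulated no-compound controls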
HEK293 Tl flux: parental HEK293 activity in Kir2.1 inhibitor counter-screen; shares compounds with KCNQ2 pot; parental HEK293 cells, FluxOR thallium flux fluorescence; 0% = unstimulated blank wells; FluxOR signal as % of negative control (100 = no effect), % at 10 µM; hit rate 19% among 2,300; AID 2105;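 active means dye signal at least 3 control SD above or below untreated wells in both duplicates, raw fluorescence within 3, either direction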;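 further: percent is based on the flux ratio of peak minus minimum fluorescence over baseline F0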
CHO-K1 Tl ctr: parental CHO-K1 activity in KCNQ2 potentiator counter-screen; shares compounds with KCNQ2 pot; activity increase over 3SD of controls, % at 10 µM; AID 2282; parental CHO-K1 cells, FluxOR thallium flux fluorescence; zero = vehicle mean+3SD, 100% = vehicle-minus-blank window; hit rate 43% among 1,200;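 active means signal rise of at least 3 SD above the untreated control mean, in both duplicate wells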;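 further: counter screen of KCNQ2 potentiator hits so any rise reflects channel-independent effects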
KCNQ1 pot spec: tests whether KCNQ2 potentiators also act on human KCNQ1; shares compounds with KCNQ2 pot; CHO KCNQ1 stable, FluxOR thallium flux fluorescence; beyond 3SD, as % of vehicle-control signal; activation over 3SD threshold, % at 10 µM; hit rate 28% among 1,200; AID 2283;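 active means fluorescence ratio rise of at least 3 SD of vehicle wells above their mean, in both replicate wells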;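 further: 0% = vehicle mean plus 3 SD and 100% = vehicle minus unstimulated blank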
KCNQ2 pot confirm: confirmation of rat KCNQ2 potassium channel potentiators; shares compounds with KCNQ2 pot; CHO-KCNQ2 cells, FluxOR thallium flux fluorescence; potentiation, less the hit threshold, % at 10 µM; hit rate 68% among 1,200; AID 2287;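 active means fluorescence ratio rising 3 SD or more over the vehicle control mean in both replicates, plus primary screen hit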;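 further: peak minus minimum thallium fluorescence divided by baseline after K/Tl stimulus; 0% = vehicle mean plus 3 SD and 100% = vehicle minus unstimulated blank difference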
Kir21 spec: selectivity of KCNQ2 potentiators: effect on mouse Kir2.1; shares compounds with KCNQ2 pot; HEK293 Kir2.1, FluxOR thallium flux fluorescence; activity over 3SD threshold, % at 10 µM; hit rate 2% among 1,200; AID 2345;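 active means fluorescence ratio rise of at least 3 SD above the vehicle-control mean, seen in both replicates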;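 further: 0% = vehicle mean plus 3 SD and 100% = vehicle minus no-stimulus blank window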
KCNQ2 W236L MoA: KCNQ2 potentiators acting on retigabine-insensitive rat KCNQ2 W236L mutant | CHO KCNQ2-W236L, automated patch clamp current | shares compounds with KCNQ2 pot | AID 2558 | current increase over 3SD of negative controls (%), hits give high values, % at 25 µM | hit rate 10% among 940;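 active means current increase at least 3 SD of the untreated controls above them in both duplicate recordings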
Numbers without * were called inactive; i = inactive; . = no result shown; ! = a repeat was not active. In the library only some 1.6% were active in any assay of this set; here they are far more common.

SMILES	KCNQ2 inh	KCNQ2 pot	Kir21 conf inh	HEK293 Tl flux	others
CC(=O)NNC(=O)c1[nH]c2ccc(Br)cc2c1-c1ccccc1	i	3.32	.	.
CC(=O)Nc1cccc(OCCCNC(=O)c2cccc3ccccc23)c1	i	1.31	.	.
CCN1CCN(c2ccc(S(=O)(=O)N3CCCCC3)cc2NC(=O)c2cc3ccccc3o2)CC1	i	.	.	.
CC(=O)NCC(=O)OCC(=O)c1ccc(C)c(C)c1	i	.	.	.
CCOc1ccc(CCNC(=O)Cn2ccc3ccccc3c2=O)cc1OCC	i	1.17	.	.
COCn1c(-c2ccc(OC)c(OC)c2)nc2ccccc21	i	.	.	.
COc1ccccc1-n1c(SCc2cc(=O)oc3cc(O)ccc23)nc2ccccc2c1=O	i	.	.	.
CC(C)CN(CCOc1cccc(N2C(=O)C3=C(CCCC3)C2=O)c1)CC(C)C	i	.	.	.
O=C(COC(=O)c1cccc(S(=O)(=O)N2CCCC2)c1)Nc1ccccc1	i	1.61	.	.
O=C(O)c1cnc(-c2ccccc2)nc1Oc1ccccc1	i	.	.	.
CCCCCCCC(=O)N/N=C/c1ccco1	i	10.5*	i	i	CHO-K1 Tl ctr=0.0*;KCNQ1 pot spec=2.6*;KCNQ2 pot confirm=59.4*;Kir21 spec=-37.2;KCNQ2 W236L MoA=i
Cc1nc(C(=O)Nc2cccc(Cl)c2)nn1-c1cc(OC(C)C)c(Cl)cc1Cl	i	.	.	.
Cc1ccc(-n2cc(CNCCCn3ccnc3C)c(-c3ccc(F)cc3)n2)cc1	i	.	60.0%*	i
Cc1cccc(CS(=O)(=O)c2ncc(Cl)c(C(=O)Nc3c(C)cccc3C)n2)c1	i	.	i	i
Cc1ccccc1COc1ccc(-c2nnn(CC(=O)O)n2)cc1	i	.	.	.
COc1ccc(-n2cc(-c3ccccc3)c3c(NCCCN4CCOCC4)ncnc32)cc1	i	.	.	.
O=[N+]([O-])c1cccc(/C=N/NC2CCS(=O)(=O)C2)c1 (configuration not stated)	i	.	.	.
O=C(CCc1ccccc1)Nc1ccnn1C1CCN(Cc2ncc[nH]2)CC1	i	.	.	.
Cc1ccc(S(=O)(=O)N2CCCCC2CCNC(=O)C(=O)NCc2ccccc2)cc1 (configuration not stated)	i	.	.	.
C#CC(CO)N(CCN(Cc1ccccc1)C(C#C)CO)Cc1ccccc1 (configuration not stated)	i	.	61.5%*	i
Oc1c(Cl)cc(Cl)c2c1NCCC2	i	6.29*	i	i	CHO-K1 Tl ctr=4.8*;KCNQ1 pot spec=1.6*;KCNQ2 pot confirm=6.1*;Kir21 spec=-41.5;KCNQ2 W236L MoA=i
CCN(CC)CCNC(=O)CNC(=O)c1nn(-c2ccc(OC)c(OC)c2)c(=O)c2ccccc12	i	0.42	.	.
CCOc1cc(Br)c(CC(=O)NC2CCCCCC2)cc1OCC	i	13.6*	i	i	CHO-K1 Tl ctr=1.1*;KCNQ1 pot spec=14.3*;KCNQ2 pot confirm=14.8*;Kir21 spec=-34.0;KCNQ2 W236L MoA=i
C=CCc1ccccc1OCCNCc1ccccc1	i	.	31.5%*	i
Cc1onc(-c2c(F)cccc2Cl)c1C(=O)c1ccc(F)cc1	i	.	.	.
SMILES	KCNQ2 inh	KCNQ2 pot	Kir21 conf inh	HEK293 Tl flux	others
COc1ccc(CNCCC(c2ccc(F)cc2)c2ccc(OC)cc2)cc1 (configuration not stated)	i	.	.	.
Nc1nc(Nc2ccccc2)nc2ccccc12	i	2.78	.	.
CS(=O)(=O)N(CC(=O)N1CCc2ccccc2C1)c1cccc(F)c1	i	.	.	.
CN(c1ccccc1)S(=O)(=O)c1cc(Cl)ccc1Cl	i	.	.	.
COc1ccc(C(CNC(=O)c2oc3ccc(C)cc3c2C)N2CCCCC2)cc1 (configuration not stated)	i	.	.	.
Cc1ccc(-c2cc(-c3ccccc3)[nH]c(=S)c2C#N)cc1	i	4.94	.	.
O=C(NC1CCN(Cc2ccccc2)CC1)c1ccccc1OCc1ccccc1Cl	i	.	73.0%*	i
CN1CCN(/C=C(\C#N)S(=O)(=O)c2ccc(Cl)cc2)CC1	i	.	.	.
CCOc1ccc(N2CC(C(=O)NC3CCCCCC3)CC2=O)cc1 (configuration not stated)	i	.	.	.
COc1ccc(CNCC(O)(c2ccccc2)c2ccc(F)cc2)cc1 (configuration not stated)	i	.	41.5%*	i
CC(=O)c1ccc(N2CCN(C3CCC(C(C)(C)C)CC3)CC2)cc1 (configuration not stated)	i	.	.	.
CCn1ncc(Cl)c1C(=O)NC(=S)Nc1ccccc1Br	i	7.09*	i	231.5%*	CHO-K1 Tl ctr=12.1*;KCNQ1 pot spec=54.9*;KCNQ2 pot confirm=53.2*;Kir21 spec=-14.2;KCNQ2 W236L MoA=i
Cc1ccc(Oc2ccc(Cl)cc2NC(=O)c2ccc(F)cc2F)cc1	i	.	.	.
O=C(NCCCN1CCOCC1)c1cc(-c2ccc3c(c2)OCO3)nc2ccccc12	i	.	.	.
COc1cc(CN2CCN(C(c3ccccc3)c3ccccc3)CC2)cc(OC)c1OC	i	.	.	.
Cc1ccc(C)c(OCCCNCc2ccccc2)c1	i	.	23.5%*	i
CN(c1ccc(Cl)cc1)c1cc(=O)n(C)c2ccccc12	i	.	i	i
COc1ccc(Cc2nnc(SCC(=O)c3ccc4c(c3)NC(=O)CO4)o2)cc1	i	0.29	.	.
Cc1cc(C)[n+](C)n1CC(O)Cn1c2ccccc2c2ccccc21 (configuration not stated)	i	.	.	.
CCCc1nnc(NC(=O)c2nc(S(=O)(=O)Cc3cccc(C)c3)ncc2Cl)s1	i	14.9*	.	.	CHO-K1 Tl ctr=-10.8;KCNQ1 pot spec=-46.0;KCNQ2 pot confirm=99.0*;Kir21 spec=-71.5;KCNQ2 W236L MoA=34.5%*
COc1ccc(C(CCNCc2ccc(OC(C)C)cc2)c2ccccc2OC)cc1 (configuration not stated)	-6.54*	-6.54	29.0%*	i
CSc1ccc2c(c1)C(N1CCN(C)CC1)Cc1ccccc1S2 (configuration not stated)	-6.79*!	-6.79	39.5%*	i
Cc1cc(S(=O)(=O)Nc2cc(C)c(O)c(C)c2)c(C)s1	i	.	71.5%*	i
CCOC(=O)c1nc(Nc2ccc(N3CCC(C)CC3)cc2)c2ccccc2n1	i	.	.	.
Oc1c(Br)cc(/C=N/n2c(-c3ccccc3)n[nH]c2=S)c(Br)c1O	i	.	.	.
Brc1ccc(CSc2nccn2-c2ccccc2)cc1	i	.	.	.
Cc1cc(C)c(Cn2c3ccccc3c3cnn(CC(=O)NCCN4CCOCC4)c(=O)c32)c(C)c1	i	1.57	.	.

Screening data deposited in PubChem BioAssay by Johns Hopkins Ion Channel Center.
